# Source: PubChem BioAssay
# For part of these data: Entries with a potency or affinity are not part of this list. Activity calls are given as the source filed them.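 Rule for the calls, unless noted: active = earlier screen potentiator hit that boosts the TRPC4 ion channel at some dose, with a dose response; inactive = no potentiation, no dose response, or not a prior hit.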
# Assays:
# [1] = test system: TRPC4 beta (transient receptor potential cation channel C4), mouse; assay: activators of mouse TRPC4 channel, confirmation, cell-based, Fluo4 calcium, HEK293 TRPC4beta/mu-opioid, duplicates, 10 µM (AID 2426;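 active = fluorescence ratio normalized to control raised more than 50% in primary screen plus both repeat runs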); details: Fluo4 calcium fluorescence, at 10 µM; hits give high values
# [2] = test system: transient receptor potential cation channel C4 beta (TRPC4), mouse; assay: activators of mouse TRPC4 channel, confirmation, cell-based, second round, Fluo4, HEK293 TRPC4beta/mu-opioid, 1 µM (AID 2461;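 active = primary screen active and over 50% activation in each of two duplicate runs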); details: Fluo4 calcium fluorescence, at 1 µM; hits give high values
# [3] = test system: TRPC4 (transient receptor potential cation channel C4 beta), mouse; assay: positive allosteric modulators of mouse TRPC4, confirmation, cell-based, second round, Fluo-4, HEK293 TRPC4beta/mu-opioid, 1 µM (AID 2554;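 active = primary screen hit whose fluorescence ratio, in both repeats, exceeds the weak agonist control mean by 3 SD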); details: DAMGO EC20, Fluo-4 calcium flux, at 1 µM; hits give high values
# [4] = test system: TRPC4 beta (transient receptor potential cation channel C4), mouse; assay: positive allosteric modulators of mouse TRPC4, confirmation, cell-based, Fluo-4, HEK293 TRPC4beta/mu-opioid (AID 2555;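 active = primary screen hit whose calcium fluorescence ratio, in both repeats, exceeds the weak agonist control mean by 3 SD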); details: DAMGO EC20, Fluo-4 calcium flux, at 10 µM; hits give high values
# [5] = biological target: Short transient receptor potential channel 4 (Mus musculus) (UniProt Q9QUQ5); assay: inhibitors of mouse TRPC4 channel, confirmation, cell-based, Fluo4, HEK293 TRPC4beta/mu-opioid (AID 2636;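 active = calcium signal cut by more than 3 SD below the full-agonist control yet still positive, in both repeats and the earlier primary screen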); details: DAMGO, Fluo4 calcium flux, at 10 µM; hits give high values
# Chain of Short transient receptor potential channel 4 (Mus musculus) (Q9QUQ5 whole entry, looked up): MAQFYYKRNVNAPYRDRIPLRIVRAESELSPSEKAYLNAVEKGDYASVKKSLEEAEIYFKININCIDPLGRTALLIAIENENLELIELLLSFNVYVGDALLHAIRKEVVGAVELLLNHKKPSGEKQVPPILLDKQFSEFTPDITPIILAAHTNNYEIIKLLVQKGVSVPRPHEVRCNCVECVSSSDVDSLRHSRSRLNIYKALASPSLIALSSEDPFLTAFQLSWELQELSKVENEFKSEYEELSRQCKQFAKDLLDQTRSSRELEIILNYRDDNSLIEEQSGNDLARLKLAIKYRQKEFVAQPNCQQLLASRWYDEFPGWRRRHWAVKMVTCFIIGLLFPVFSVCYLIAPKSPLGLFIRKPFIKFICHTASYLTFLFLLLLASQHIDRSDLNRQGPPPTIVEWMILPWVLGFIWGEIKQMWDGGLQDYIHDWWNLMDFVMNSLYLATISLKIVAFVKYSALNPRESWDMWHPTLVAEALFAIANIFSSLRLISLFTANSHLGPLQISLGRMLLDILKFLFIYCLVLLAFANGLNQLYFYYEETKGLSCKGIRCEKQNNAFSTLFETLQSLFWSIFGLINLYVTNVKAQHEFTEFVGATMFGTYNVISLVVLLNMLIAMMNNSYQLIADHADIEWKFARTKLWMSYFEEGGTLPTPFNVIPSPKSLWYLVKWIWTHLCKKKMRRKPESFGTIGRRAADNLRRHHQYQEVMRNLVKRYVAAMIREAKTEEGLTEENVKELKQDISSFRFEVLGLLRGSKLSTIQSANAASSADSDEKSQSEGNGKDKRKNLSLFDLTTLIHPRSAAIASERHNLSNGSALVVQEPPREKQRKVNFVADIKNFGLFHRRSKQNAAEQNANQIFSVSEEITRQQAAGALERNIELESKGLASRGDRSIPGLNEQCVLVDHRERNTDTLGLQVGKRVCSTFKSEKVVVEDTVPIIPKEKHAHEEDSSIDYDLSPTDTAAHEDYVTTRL
# [6] = biological target: Short transient receptor potential channel 4 (Mus musculus) (UniProt Q9QUQ5); assay: inhibitors of mouse TRPC4 channel, confirmation, cell-based, second round, Fluo4, HEK293 TRPC4beta/mu-opioid, 1 µM (AID 2637;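 active = calcium signal ratio cut to more than 3 SD under the fully stimulated control mean yet still positive, in both repeats and the primary screen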); details: Fluo4 calcium flux, DAMGO, at 1 µM; hits give high values
# [7] = biological target: Short transient receptor potential channel 4 (Mus musculus) (UniProt Q9QUQ5); assay: mouse TRPC4 channel activators, dose response, cell-based, HEK293 TRPC4/mu-opioid, Fluo-4 calcium (AID 434937;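 active = primary screen activator hit with a dose response curve and TRPC4 channel activation at any tested dose; inactive = no activation, no dose response, or not a primary hit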)
# [8] = biological target: Short transient receptor potential channel 4 (Mus musculus) (UniProt Q9QUQ5); assay: TRPC4 positive allosteric modulators, dose response, cell-based, HEK293 TRPC4/mu-opioid, Fluo-4 calcium, EC20 DAMGO (AID 434941);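 note: calcium entry triggered by an EC20 dose of DAMGO at the co-expressed mu-opioid receptor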
# [9] = biological target: Short transient receptor potential channel 4 (Mus musculus) (UniProt Q9QUQ5); assay: mouse TRPC4 channel inhibitors, dose response, cell-based, HEK293 TRPC4/mu-opioid, Fluo-4 calcium (AID 434942;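 active = primary screen inhibitor hit that blocks the TRPC4 channel at some tested dose, yielding a dose curve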)
# [10] = biological target: Short transient receptor potential channel 6 (Mus musculus) (UniProt Q61143); assay: inhibition of mouse TRPC6 channel, confirmation, selectivity assay for TRPC4 inhibitor project, cell-based, HEK293, membrane potential dye, duplicate (AID 434948;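 active = active in primary screen and both duplicates, each dropping signal beyond three positive-control SD with fluorescence still positive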); details: HEK293 TRPC6, membrane potential dye fluorescence, at 10 µM, stimulated with maximal-effect acetylcholine; hits give high values
# Chain of Short transient receptor potential channel 6 (Mus musculus) (Q61143 whole entry, looked up): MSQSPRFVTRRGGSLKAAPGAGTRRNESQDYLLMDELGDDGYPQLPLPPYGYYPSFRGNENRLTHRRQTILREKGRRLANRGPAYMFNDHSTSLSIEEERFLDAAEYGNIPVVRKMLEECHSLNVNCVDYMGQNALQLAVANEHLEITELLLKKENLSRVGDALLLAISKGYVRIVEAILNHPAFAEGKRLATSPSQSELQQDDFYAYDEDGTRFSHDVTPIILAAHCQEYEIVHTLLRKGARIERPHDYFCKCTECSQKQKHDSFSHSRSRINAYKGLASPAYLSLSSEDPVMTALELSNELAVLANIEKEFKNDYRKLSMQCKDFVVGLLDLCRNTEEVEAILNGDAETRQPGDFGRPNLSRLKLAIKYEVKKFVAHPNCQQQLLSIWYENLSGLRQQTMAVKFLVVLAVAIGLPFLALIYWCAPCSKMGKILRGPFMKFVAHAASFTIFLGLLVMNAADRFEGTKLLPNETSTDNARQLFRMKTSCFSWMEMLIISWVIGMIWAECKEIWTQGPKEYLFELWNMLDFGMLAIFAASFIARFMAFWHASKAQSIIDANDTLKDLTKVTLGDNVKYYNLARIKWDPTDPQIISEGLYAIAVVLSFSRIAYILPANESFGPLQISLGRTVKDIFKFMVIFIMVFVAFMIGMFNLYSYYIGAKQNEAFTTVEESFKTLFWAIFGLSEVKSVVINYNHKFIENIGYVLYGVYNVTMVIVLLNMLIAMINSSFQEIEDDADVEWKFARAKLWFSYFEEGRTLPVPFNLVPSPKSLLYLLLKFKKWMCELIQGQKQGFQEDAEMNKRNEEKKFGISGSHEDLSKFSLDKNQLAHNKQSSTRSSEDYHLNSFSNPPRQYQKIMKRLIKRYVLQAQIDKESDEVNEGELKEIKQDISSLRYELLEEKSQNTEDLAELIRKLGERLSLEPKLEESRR
# [11] = biological target: Short transient receptor potential channel 6 (Mus musculus) (UniProt Q61143); assay: activation of mouse TRPC6 channel, confirmation, selectivity assay for TRPC4 activator project, cell-based, HEK293, membrane potential dye, duplicate (AID 434950;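 active = membrane potential signal rise above negative control mean plus 3 SD in both duplicates, also active in the earlier TRPC4 screen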); details: HEK293 TRPC6, membrane potential fluorescence, at 10 µM; hits give high values
# [12] = biological target: Short transient receptor potential channel 6 (Mus musculus) (UniProt Q61143); assay: TRPC6 potentiation by TRPC4 potentiator hits, confirmation, selectivity assay for TRPC4 potentiator project, HEK293 cells, membrane potential dye, duplicate (AID 434952;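 active = compound raising the membrane signal above positive-control mean plus 3 SD in both repeats, and a primary screen hit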); details: HEK293 TRPC6, membrane potential dye fluorescence, at 10 µM, maximal acetylcholine added after compound; hits give high values
# [13] = biological target: Short transient receptor potential channel 4 (Mus musculus) (UniProt Q9QUQ5); assay: calcium flux activators in TRPC4/5HT1a cells, counter-screen for TRPC4 activator project, cell-based, second counter screen, HEK293 TRPC4/5HT1a, Fluo-4 (AID 434977;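 active = calcium signal rise above buffer-control mean plus 5 SD in both duplicates, and also a hit in the primary screen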); details: Fluo-4 calcium flux, at 10 µM; hits give high values
# [14] = calcium flux inhibitors in TRPC4/5HT1a cells, confirmation, counter-screen for TRPC4 inhibitor project, cell-based, second counter screen, HEK293 TRPC4/5HT1a, Fluo-4 (AID 434978;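 active = primary screen active whose calcium signal fell more than 3 SD beyond the full-serotonin control mean in both duplicate plates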;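 for outcome: serotonin given first at submaximal then at maximal dose after compound preincubation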); details: Fluo-4 calcium flux, at 10 µM, serotonin added to trigger calcium flux; hits give high values
# [15] = test system: TRPC4 (mouse), co-expressed with 5HT1a in HEK293; assay: calcium flux potentiators in TRPC4/5HT1a cells, confirmation, counter-screen for TRPC4 potentiator project, cell-based, second counter screen, HEK293 TRPC4/5HT1a, Fluo-4 (AID 434979;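 active = signal rise over 3 SD above mean of control wells given weak agonist, in both repeats and first screen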); details: Fluo-4 calcium flux, at 10 µM, serotonin added at its EC20 dose; hits give high values
# [16] = calcium flux activation in mu-opioid HEK293 cells, confirmation, counter-screen for TRPC4 activator project, cell-based, HEK293 mu-opioid receptor line (AID 449723;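 active = hit in primary screen, with calcium signal over 5 SD above buffer well mean in both duplicates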;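 note: counter screen cells carry the mu-opioid receptor alone and lack TRPC4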); details: Fluo-4 calcium fluorescence, at 10 µM; hits give high values
# [17] = calcium flux enhancement in mu-opioid HEK293 cells, confirmation, counter-screen for TRPC4 allosteric potentiator project, cell-based, HEK293 mu-opioid receptor line (AID 449724;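 active = calcium signal rise more than 3 SD above the low-dose agonist control mean, in both duplicate plates and the primary screen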); details: Fluo-4 calcium flux, at 10 µM, compound added before EC20 DAMGO stimulus; hits give high values
structure (smiles),measurement,setting,value
CCn1c(CN2CCN(C(c3ccccc3)c3ccccc3)CC2)nc2c1c(=O)n(C)c(=O)n2C,outcome,[1],inactive
same,outcome,[2],inactive
same,outcome,[3],inactive
same,outcome,[4],inactive
same,outcome,[5],inactive
same,outcome,[6],inactive
same,outcome,[7],inactive
same,outcome,[8],inactive
same,outcome,[9],inactive
same,outcome,[10],inactive
same,outcome,[11],inactive
same,outcome,[12],inactive
same,outcome,[13],inactive
same,outcome,[14],inactive
same,potentiation,[15],18.4% (active)
same,outcome,[16],inactive
same,outcome,[17],inactive
CC1CCN(CCCCOc2ccc([N+](=O)[O-])cc2)CC1,outcome,[1],inactive
same,outcome,[2],inactive
same,outcome,[3],inactive
same,outcome,[4],inactive
same,outcome,[5],inactive
same,outcome,[6],inactive
same,outcome,[7],inactive
same,outcome,[8],inactive
same,outcome,[9],inactive
same,outcome,[10],inactive
same,outcome,[11],inactive
same,outcome,[12],inactive
same,outcome,[13],inactive
same,outcome,[14],inactive
same,outcome,[15],inactive
same,outcome,[16],inactive
same,outcome,[17],inactive
COc1cc(COCC(O)CN2CCN(CCN3C(=O)c4cccc5cccc(c45)C3=O)CC2)cc(OC)c1OC (stereo not given),outcome,[1],inactive
same,outcome,[2],inactive
same,outcome,[3],inactive
same,outcome,[4],inactive
same,outcome,[5],inactive
same,outcome,[6],inactive
same,outcome,[7],inactive
same,outcome,[8],inactive
same,outcome,[9],inactive
same,outcome,[10],inactive
same,outcome,[11],inactive
same,outcome,[12],inactive
same,outcome,[13],inactive
same,outcome,[14],inactive
same,outcome,[15],inactive
same,outcome,[16],inactive
same,outcome,[17],inactive
COc1ccc(/C=C2/SC(=S)N(NS(=O)(=O)c3ccc(C)cc3)C2=O)cc1,outcome,[1],inactive
same,outcome,[2],inactive
same,outcome,[3],inactive
same,outcome,[4],inactive
same,outcome,[5],inactive
same,outcome,[6],inactive
same,outcome,[7],inactive
same,outcome,[8],inactive
same,outcome,[9],inactive
same,outcome,[10],inactive
same,outcome,[11],inactive
same,outcome,[12],inactive
same,outcome,[13],inactive
same,outcome,[14],inactive
same,outcome,[15],inactive
same,outcome,[16],inactive
same,outcome,[17],inactive
CCCC1C(=O)Nc2ccccc2N1C(=O)c1ccc(C(C)(C)C)cc1 (stereo not given),outcome,[1],inactive
same,outcome,[2],inactive
same,outcome,[3],inactive
same,outcome,[4],inactive
same,outcome,[5],inactive
same,outcome,[6],inactive
same,outcome,[7],inactive
same,outcome,[8],inactive
same,outcome,[9],inactive
same,outcome,[10],inactive
same,outcome,[11],inactive
same,outcome,[12],inactive
same,outcome,[13],inactive
same,outcome,[14],inactive
same,potentiation,[15],30.4% (active)
same,outcome,[16],inactive
same,outcome,[17],inactive
COC(=O)c1ccccc1NC(=O)CCC(=O)N1CC(C)Oc2ccc(C)cc21 (stereo not given),outcome,[1],inactive
same,outcome,[2],inactive
same,outcome,[3],inactive
same,outcome,[4],inactive
same,inhibition,[5],75% (active)
same,outcome,[6],inactive
same,outcome,[7],inactive
same,outcome,[8],inactive
same,outcome,[9],inactive
same,outcome,[10],inactive
same,outcome,[11],inactive
same,outcome,[12],inactive
same,outcome,[13],inactive
same,inhibition,[14],44% (active)
same,outcome,[15],inactive
same,outcome,[16],inactive
same,outcome,[17],inactive
CCOc1nc(C)cc(C)c1S(=O)(=O)c1cccc(C)c1,outcome,[1],inactive
same,outcome,[2],inactive
same,outcome,[3],inactive
same,outcome,[4],inactive
same,outcome,[5],inactive
same,outcome,[6],inactive
same,outcome,[7],inactive
same,outcome,[8],inactive
same,outcome,[9],inactive
same,outcome,[10],inactive
same,outcome,[11],inactive
same,outcome,[12],inactive
same,outcome,[13],inactive
same,outcome,[14],inactive
same,outcome,[15],inactive
same,outcome,[16],inactive
same,outcome,[17],inactive
Cc1ccc(/C=N/NC(=S)NC2CCCCC2)o1,outcome,[1],inactive
same,outcome,[2],inactive
same,outcome,[3],inactive
same,potentiation,[4],66% (active)
same,outcome,[5],inactive
same,outcome,[6],inactive
same,outcome,[7],inactive
same,outcome,[8],inactive
same,outcome,[9],inactive
same,outcome,[10],inactive
same,outcome,[11],inactive
same,outcome,[12],inactive
same,outcome,[13],inactive
same,outcome,[14],inactive
same,potentiation,[15],85.1% (active)
same,outcome,[16],inactive
same,outcome,[17],inactive
COc1ccc(C(=O)OCCc2sc[n+](CC(=O)c3ccccc3)c2C)cc1,outcome,[1],inactive
same,outcome,[2],inactive
same,outcome,[3],inactive
same,outcome,[4],inactive
same,outcome,[5],inactive
same,outcome,[6],inactive
same,outcome,[7],inactive
same,outcome,[8],inactive
same,outcome,[9],inactive
same,inhibition,[10],43% (active)
same,outcome,[11],inactive
same,outcome,[12],inactive
same,outcome,[13],inactive
same,outcome,[14],inactive
same,outcome,[15],inactive
same,outcome,[16],inactive
same,outcome,[17],inactive
CC1(C#CC[N+]2(C)CCCCC2)CCC2C(O1)c1ccccc1OC2(C)C (stereo not given),outcome,[1],inactive
same,outcome,[2],inactive
same,potentiation,[3],8% (active)
same,potentiation,[4],21% (active)
same,outcome,[5],inactive
same,outcome,[6],inactive
same,outcome,[7],inactive
same,outcome,[8],inactive
same,outcome,[9],inactive
same,outcome,[10],inactive
same,outcome,[11],inactive
same,outcome,[12],inactive
same,outcome,[13],inactive
same,outcome,[14],inactive
same,outcome,[15],inactive
same,outcome,[16],inactive
same,outcome,[17],inactive
CC(C)(C)n1nnnc1C(c1ccc(Cl)cc1)N(Cc1cccnc1)Cc1ccco1 (stereo not given),outcome,[1],inactive
same,outcome,[2],inactive
same,outcome,[3],inactive
same,outcome,[4],inactive
same,outcome,[5],inactive
same,outcome,[6],inactive
same,outcome,[7],inactive
same,outcome,[8],inactive
same,outcome,[9],inactive
same,outcome,[10],inactive
same,outcome,[11],inactive
same,outcome,[12],inactive
same,outcome,[13],inactive
same,outcome,[14],inactive
same,outcome,[15],inactive
same,outcome,[16],inactive
same,outcome,[17],inactive
COc1ccc(-c2cc(C3CCN(c4cc(Cl)nc(N)n4)CC3)[nH]n2)cc1,outcome,[1],inactive
same,outcome,[2],inactive
same,outcome,[3],inactive
same,potentiation,[4],20% (active)
same,outcome,[5],inactive
same,outcome,[6],inactive
same,outcome,[7],inactive
same,outcome,[8],inactive
same,outcome,[9],inactive
same,outcome,[10],inactive
same,outcome,[11],inactive
same,outcome,[12],inactive
same,outcome,[13],inactive
same,outcome,[14],inactive
same,potentiation,[15],80.5% (active)
same,outcome,[16],inactive
same,outcome,[17],inactive
COc1ccc(/C=N/NC(=O)c2ccc(F)cc2)cc1CN1CCc2cc(OC)c(OC)cc2C1C (stereo not given),outcome,[1],inactive
same,outcome,[2],inactive
same,outcome,[3],inactive
same,outcome,[4],inactive
same,inhibition,[5],86% (active)
same,outcome,[6],inactive
same,outcome,[7],inactive
same,outcome,[8],inactive
same,outcome,[9],inactive
same,outcome,[10],inactive
same,outcome,[11],inactive
same,outcome,[12],inactive
same,outcome,[13],inactive
same,outcome,[14],inactive
same,outcome,[15],inactive
same,outcome,[16],inactive
same,outcome,[17],inactive
c1ccc(Nc2nc(N3CCCCC3)nc(N3CCNCC3)n2)cc1,outcome,[1],inactive
same,outcome,[2],inactive
same,outcome,[3],inactive
same,outcome,[4],inactive
same,outcome,[5],inactive
same,outcome,[6],inactive
same,outcome,[7],inactive
same,outcome,[8],inactive
same,outcome,[9],inactive
same,outcome,[10],inactive
same,outcome,[11],inactive
same,outcome,[12],inactive
same,outcome,[13],inactive
same,outcome,[14],inactive
same,potentiation,[15],44.6% (active)
same,outcome,[16],inactive
same,outcome,[17],inactive
Cc1cc(Nc2ccc3c(c2)OCCO3)c2cccc(C)c2n1,outcome,[1],inactive
same,outcome,[2],inactive
same,outcome,[3],inactive
same,outcome,[4],inactive
same,outcome,[5],inactive
same,outcome,[6],inactive
same,outcome,[7],inactive
same,outcome,[8],inactive
same,outcome,[9],inactive
same,outcome,[10],inactive
same,outcome,[11],inactive
same,outcome,[12],inactive
same,outcome,[13],inactive
same,outcome,[14],inactive
same,outcome,[15],inactive
same,outcome,[16],inactive
same,outcome,[17],inactive
